These sequences were tested against AMOTL1 (assay: pooled miR-30 sensor sort-seq; sequence = guide strand). Details: shRNA.
TAGACTTGACCAGACTTTCATA was tested, and the sensor-assay potency score (higher = more potent) was -0.788.
TTGCAGTCCGCACTGCTGCTAA was tested, and the sensor-assay potency score (higher = more potent) was -0.698.
In the case of TAATCATAGCATCTTTCTCTAT, the sensor-assay potency score (higher = more potent) is reported as -1.

Each sequence was assayed against AMPH in the same assay as above. Details: shRNA.
TTTTTGATGGAAGTCTTCCCAC was tested, and the sensor-assay potency score (higher = more potent) was -0.336.
TTCTGGAACAAAGTTGTCCTCA showed a sensor-assay potency score (higher = more potent) of -0.205.
Work on TTGTCTGTGAAGGTGACCGAGG yielded a sensor-assay potency score (higher = more potent) of -0.658.
For TAGTCCACTAGCTTCCTGCTGC, the sensor-assay potency score (higher = more potent) was 0.262.
TCATAGTCCACTAGCTTCCTGC gave a sensor-assay potency score (higher = more potent) of -0.747.
With TTTACTTTAGAACAATCTGTGA the sensor-assay potency score (higher = more potent) was -0.223.
For TTGATTGCTGCTAAATATCCTC, the sensor-assay potency score (higher = more potent) was -0.275.
Sequence TTGCTGCTAAATATCCTCGGAG has a sensor-assay potency score (higher = more potent) of -0.441.
Sequence TAATTCATCACATCTTCTGCAG has a sensor-assay potency score (higher = more potent) of -0.0381.
For TTTCCTTATGAAACTTGGCTTC, the sensor-assay potency score (higher = more potent) was -0.107.
For TAGAGATTCGACTCTCATCCTT, the sensor-assay potency score (higher = more potent) was 0.077.
In the case of TTTTTTGCACACATGCTCCATT, the sensor-assay potency score (higher = more potent) is reported as -0.524.
With TGATTTGGACTTGCTGTCGGGC the sensor-assay potency score (higher = more potent) was -0.73.
Work on TTTTACTTTAGAACAATCTGTG yielded a sensor-assay potency score (higher = more potent) of 0.225.
In the case of TTACTTTAGAACAATCTGTGAA, the sensor-assay potency score (higher = more potent) is reported as -0.181.
TAACAAAAGTGAACTCTTCAGG showed a sensor-assay potency score (higher = more potent) of -0.296.
TTAACATAAAATCCAACTCGTC showed a sensor-assay potency score (higher = more potent) of -0.669.
In the case of TACTTTAGAACAATCTGTGAAG, the sensor-assay potency score (higher = more potent) is reported as -0.229.
Work on TAACATAAAATCCAACTCGTCT yielded a sensor-assay potency score (higher = more potent) of -0.296.
In the case of AAACTCTTCAAACACTTTCTGT, the sensor-assay potency score (higher = more potent) is reported as -0.65.
Sequence TCTGCATACACATAGATCCAGG has a sensor-assay potency score (higher = more potent) of -1.05.
For TAAATGAACCACCAGAAGCCGG, the sensor-assay potency score (higher = more potent) was -1.23.
TTCTTCGAACTGTTCGTCTTTT showed a sensor-assay potency score (higher = more potent) of -0.66.
TTGTGAATAATGAAGTATCCTG gave a sensor-assay potency score (higher = more potent) of -0.215.

These sequences were tested against AMY2A in the same assay as above. Details: shRNA.
For TTGTACAGCCTAGCATCCCAGA, the sensor-assay potency score (higher = more potent) was -1.14.
TTATCCACAAAGACAAGCGCTC showed a sensor-assay potency score (higher = more potent) of -0.172.
Work on TTTACCATCATTGAAATCCCAT yielded a sensor-assay potency score (higher = more potent) of -0.145.
For TTAAAGAAAATGACCAGTCATC, the sensor-assay potency score (higher = more potent) was -0.896.
TACATTGCGGAAAATAACCATG gave a sensor-assay potency score (higher = more potent) of -1.22.
TTAAGTAAGACATCTTCTCTCC showed a sensor-assay potency score (higher = more potent) of 0.353.

These sequences were tested against ANAPC5 in the same assay as above. Details: shRNA.
ATAGCTATCGGATCTCTTCTGC was tested, and the sensor-assay potency score (higher = more potent) was 0.457.
Sequence TGTAATACAACCGCTTTCCTAT has a sensor-assay potency score (higher = more potent) of -0.539.
TCACATAACATCCATAACTGGG was tested, and the sensor-assay potency score (higher = more potent) was -0.755.
TTTTTGATCACATAACATCCAT showed a sensor-assay potency score (higher = more potent) of 0.00973.
TACACTTGTTTTGTGAACCTCT gave a sensor-assay potency score (higher = more potent) of 0.756.
TTTGACAGTGTAATATCTGGGC was tested, and the sensor-assay potency score (higher = more potent) was 0.588.
TTTGATTCTGATCTGCACTGAA gave a sensor-assay potency score (higher = more potent) of 0.516.

From the OligoGym collection
Also: reference of the scale not given here.
